Results as given in PubChem BioAssay (EPA / NIEHS).
Inconclusive results are not listed. Active and inactive are the calls of the source. Rule for the calls, unless noted: active = hit-call score of the fitted dose curve at least 0.9, where 1 is the maximum; inconclusive = response in the unintended direction; inactive = score below 0.9.

What was measured:
[1] = target: Peroxisome proliferator-activated receptor gamma (Homo sapiens) (UniProt P37231); assay: NVS_NR_hPPARg: NovaScreen (NVS) Nuclear Receptor Binding Assay for human Peroxisome Proliferator-activated Receptor gamma (PPARg) (AID 2283370)
Chain of Peroxisome proliferator-activated receptor gamma (Homo sapiens) (P37231 whole entry, looked up, the tested form may be a part): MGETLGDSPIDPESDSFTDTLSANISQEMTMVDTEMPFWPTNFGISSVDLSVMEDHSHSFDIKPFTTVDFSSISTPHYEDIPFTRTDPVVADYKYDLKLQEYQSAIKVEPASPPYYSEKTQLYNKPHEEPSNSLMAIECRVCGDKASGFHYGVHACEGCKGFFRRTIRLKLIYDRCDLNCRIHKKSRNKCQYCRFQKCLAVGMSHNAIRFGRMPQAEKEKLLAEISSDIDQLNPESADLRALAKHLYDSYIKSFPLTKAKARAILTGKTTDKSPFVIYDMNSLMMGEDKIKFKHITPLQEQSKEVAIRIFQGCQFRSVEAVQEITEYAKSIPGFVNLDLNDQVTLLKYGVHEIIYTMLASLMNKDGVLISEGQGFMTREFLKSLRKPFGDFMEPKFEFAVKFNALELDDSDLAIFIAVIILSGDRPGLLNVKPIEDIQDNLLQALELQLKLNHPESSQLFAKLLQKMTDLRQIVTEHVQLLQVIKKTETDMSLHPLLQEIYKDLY
Outline: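 Cell-free fluorescence polarization binding to human PPARg protein, read 2 h after dosing. Primary screen in duplicate at 25 uM, actives followed in concentration series; loss of signal relative to DMSO scored.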

[2] = target: Estrogen receptor beta (Homo sapiens) (UniProt Q92731); assay: OT_ER_ERbERb_1440: Odyssey Thera (OT) 24-hour HEK293T Protein-Complementation Assay for Estrogen Receptor-beta/-beta Homodimer (AID 2283380);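 note: fluorescence gain from ER beta LBD homodimer complementation read by laser scanning cytometry; scored as signal increase over DMSO baseline for both agonists and antagonists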
Chain of Estrogen receptor beta (Homo sapiens) (Q92731 whole entry, looked up, the tested form may be a part): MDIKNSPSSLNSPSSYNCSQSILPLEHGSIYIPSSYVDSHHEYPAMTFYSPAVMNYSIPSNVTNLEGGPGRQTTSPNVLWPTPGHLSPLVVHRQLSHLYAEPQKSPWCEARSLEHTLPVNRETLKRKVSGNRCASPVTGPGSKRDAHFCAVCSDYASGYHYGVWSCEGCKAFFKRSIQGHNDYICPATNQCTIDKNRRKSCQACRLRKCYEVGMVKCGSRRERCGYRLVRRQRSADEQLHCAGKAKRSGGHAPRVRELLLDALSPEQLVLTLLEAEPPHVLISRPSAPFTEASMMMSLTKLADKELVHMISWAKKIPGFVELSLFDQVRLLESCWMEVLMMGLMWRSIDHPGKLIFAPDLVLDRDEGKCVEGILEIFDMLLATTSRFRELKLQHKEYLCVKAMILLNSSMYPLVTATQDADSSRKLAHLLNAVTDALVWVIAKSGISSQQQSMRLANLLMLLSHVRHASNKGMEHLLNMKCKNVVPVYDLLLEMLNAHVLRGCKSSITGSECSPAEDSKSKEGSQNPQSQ
Outline: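 Fluorescence increase, nuclear for agonists or whole-cell for antagonists, relative to DMSO vehicle, quantified by laser scanning cytometer after fixation and Draq5 staining. Readout from 24 h treatment of HEK293T cells carrying complementation-paired ER beta LBD (aa 310-547).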

[3] = target: Estrogen receptor (Homo sapiens) (UniProt P03372); assay: OT_ERa_GFPERaERE_0480: Odyssey Thera (OT) 8-hour HeLa Transcription Induction Assay for Estrogen Receptor (AID 2283381; active = hit-call score of the fitted dose curve at least 0.9, where 1 is the maximum; inactive = score below 0.9)
Chain of Estrogen receptor (Homo sapiens) (P03372 whole entry, looked up): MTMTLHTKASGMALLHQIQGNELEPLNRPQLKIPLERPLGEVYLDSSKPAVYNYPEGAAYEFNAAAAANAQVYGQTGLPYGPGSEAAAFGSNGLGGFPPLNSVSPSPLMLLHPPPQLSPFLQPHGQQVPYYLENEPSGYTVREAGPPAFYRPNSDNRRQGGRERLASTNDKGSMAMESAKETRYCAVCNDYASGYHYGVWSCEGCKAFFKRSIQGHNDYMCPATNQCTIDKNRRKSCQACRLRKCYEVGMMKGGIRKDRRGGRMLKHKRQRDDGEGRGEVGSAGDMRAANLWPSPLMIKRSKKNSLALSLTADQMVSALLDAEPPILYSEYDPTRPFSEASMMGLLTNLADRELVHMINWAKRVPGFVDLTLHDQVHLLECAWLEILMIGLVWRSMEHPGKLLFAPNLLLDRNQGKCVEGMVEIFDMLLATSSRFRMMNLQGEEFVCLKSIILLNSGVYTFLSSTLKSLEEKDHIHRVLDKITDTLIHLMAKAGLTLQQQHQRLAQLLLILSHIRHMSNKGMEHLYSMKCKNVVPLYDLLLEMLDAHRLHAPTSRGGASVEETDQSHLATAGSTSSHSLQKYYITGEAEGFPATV
Outline: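 HeLa cells dosed with compound and imaged by fluorescence microscopy at 8 h; GFP induction from an ERE reporter quantified by high-content image analysis and fitted as gain of signal against DMSO baseline.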

[4] = target: Estrogen receptor (Homo sapiens) (UniProt P03372); assay: OT_ERa_GFPERaERE_0120: Odyssey Thera (OT) 2-hour HeLa Transcription Induction Assay for Estrogen Receptor (AID 2283382)
Outline: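 HeLa cells were dosed with test chemical and read 2 hours later for GFP-ERα/ERE-linked fluorescent protein induction by fluorescence microscopy. Gain-of-signal was fitted relative to DMSO baseline, quantified by high content image analysis.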

[5] = target: Bile acid receptor (Homo sapiens) (UniProt Q96RI1); assay: OT_FXR_FXRSRC1_1440: Odyssey Thera (OT) 24-hour HEK293T Protein-Complementation Assay for Farnesoid X receptor/SRC-1 Co-activator (AID 2283384)
Chain of Bile acid receptor (Homo sapiens) (Q96RI1 whole entry, looked up, the tested form may be a part): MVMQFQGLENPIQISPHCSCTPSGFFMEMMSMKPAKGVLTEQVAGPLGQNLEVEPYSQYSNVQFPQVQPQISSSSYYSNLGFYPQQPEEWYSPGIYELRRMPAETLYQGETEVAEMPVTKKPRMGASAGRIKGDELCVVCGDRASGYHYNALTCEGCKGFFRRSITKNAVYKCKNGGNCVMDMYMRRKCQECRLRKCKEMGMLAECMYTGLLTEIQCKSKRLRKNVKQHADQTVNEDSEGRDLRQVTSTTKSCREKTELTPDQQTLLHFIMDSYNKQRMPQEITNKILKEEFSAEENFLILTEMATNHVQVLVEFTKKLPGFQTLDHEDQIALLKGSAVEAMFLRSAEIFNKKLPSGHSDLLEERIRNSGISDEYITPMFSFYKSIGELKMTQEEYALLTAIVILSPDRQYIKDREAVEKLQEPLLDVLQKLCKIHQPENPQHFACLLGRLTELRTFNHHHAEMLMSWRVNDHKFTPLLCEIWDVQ
Outline: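 HEK293T cells were dosed with compound and read 24 h later by fluorescence intensity from protein-fragment complementation reporting FXR/SRC-1 co-activator interaction. Gain of signal was fitted relative to DMSO negative control as baseline.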

[6] = target: Retinoic acid receptor RXR-alpha (Homo sapiens) (UniProt P19793); assay: OT_NURR1_NURR1RXRa_0480: Odyssey Thera (OT) 8-hour HEK293T Protein Complementation Assay for Nurr1/retinoid X receptor (RXR) (AID 2283385)
Chain of Retinoic acid receptor RXR-alpha (Homo sapiens) (P19793 whole entry, looked up, the tested form may be a part): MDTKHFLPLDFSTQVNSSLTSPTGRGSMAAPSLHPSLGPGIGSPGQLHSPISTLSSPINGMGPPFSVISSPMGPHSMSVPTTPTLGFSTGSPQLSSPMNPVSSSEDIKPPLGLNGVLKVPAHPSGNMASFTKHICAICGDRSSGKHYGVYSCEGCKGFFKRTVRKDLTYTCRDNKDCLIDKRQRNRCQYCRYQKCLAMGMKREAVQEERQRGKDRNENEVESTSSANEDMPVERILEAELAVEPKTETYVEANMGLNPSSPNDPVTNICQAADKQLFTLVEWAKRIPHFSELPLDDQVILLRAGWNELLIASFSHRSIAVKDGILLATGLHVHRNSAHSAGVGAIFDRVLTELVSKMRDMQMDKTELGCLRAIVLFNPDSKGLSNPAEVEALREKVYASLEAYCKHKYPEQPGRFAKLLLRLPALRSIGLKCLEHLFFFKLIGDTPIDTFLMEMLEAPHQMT
Outline: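 HEK293T cells expressing Nurr1 and RXRα fused to reporter fragments were dosed with compound for 8 hours. Complex formation was read as fluorescence intensity and analysed as gain of signal against DMSO as baseline.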

[7] = target: Peroxisome proliferator-activated receptor gamma (Homo sapiens) (UniProt P37231); assay: OT_PPARg_PPARgSRC1_0480: Odyssey Thera (OT) 8-hour Protein-Complementation Assay for Peroxisome Proliferator-activated Receptor Gamma / SRC-1 Co-activator (AID 2283387)
Outline: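 HEK293T transiently transfected with PPARg and SRC-1 fused to Venus YFP fragments, compounds 8 h at 37C. Fixed, Draq5-stained cells imaged; nuclear/cytoplasmic 488 nm fluorescence ratio over at least 350 cells per image; gain fitted versus DMSO.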

[8] = target: Peroxisome proliferator-activated receptor gamma (Homo sapiens) (UniProt P37231); assay: OT_PPARg_PPARgSRC1_1440: Odyssey Thera (OT) 24-hour Protein-Complementation Assay for Peroxisome Proliferator-activated Receptor Gamma/ SRC-1 Co-activator (AID 2283388)
Outline: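 HEK293T transiently transfected with PPARg/SRC-1 split-Venus YFP fusions 48 h before dosing, then treated 24 h at 37C. Fixed cells imaged; nuclear/cytoplasmic 488 nm fluorescence ratio, gain of signal versus DMSO.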

[9] = target: Bile acid receptor (Homo sapiens) (UniProt Q96RI1); assay: OT_FXR_FXRSRC1_0480: Odyssey Thera (OT) 8-hour HEK293T Protein-Complementation Assay for Farnesoid X receptor/SRC-1 Co-activator (AID 2283383)
Outline: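 HEK293T cells expressing FXR and SRC-1 fused to reporter fragments were dosed with compound for 8 h; fluorescence from the reconstituted reporter marked co-activator recruitment. Gain of signal was fitted against the DMSO baseline.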

[10] = target: human Serotonin Transporter (SERT), SLC6A4 (gene 6532) (UniProt P31645); assay: NVS_TR_hSERT: NovaScreen (NVS) Transporter Assay for human Serotonin Transporter (SERT) (AID 2283372)
Chain of human Serotonin Transporter (SERT), SLC6A4 (gene 6532) (P31645 whole entry, looked up): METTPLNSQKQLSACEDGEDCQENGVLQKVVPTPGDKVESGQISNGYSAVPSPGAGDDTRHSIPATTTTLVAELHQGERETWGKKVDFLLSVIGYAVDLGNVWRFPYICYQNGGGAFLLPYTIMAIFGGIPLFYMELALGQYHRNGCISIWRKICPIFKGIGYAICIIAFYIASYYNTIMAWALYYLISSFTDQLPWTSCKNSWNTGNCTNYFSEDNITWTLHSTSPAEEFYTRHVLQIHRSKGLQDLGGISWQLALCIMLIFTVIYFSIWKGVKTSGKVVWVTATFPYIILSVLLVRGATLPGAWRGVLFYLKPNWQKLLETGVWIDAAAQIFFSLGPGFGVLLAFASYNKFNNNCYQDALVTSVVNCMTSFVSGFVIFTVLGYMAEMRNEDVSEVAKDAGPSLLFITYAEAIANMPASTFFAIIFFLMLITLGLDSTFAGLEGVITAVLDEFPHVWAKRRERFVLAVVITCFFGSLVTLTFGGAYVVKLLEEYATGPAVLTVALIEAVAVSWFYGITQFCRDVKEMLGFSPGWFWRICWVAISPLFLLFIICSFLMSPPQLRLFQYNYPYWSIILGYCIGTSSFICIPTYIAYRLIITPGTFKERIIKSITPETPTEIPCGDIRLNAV
Outline: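 Radioligand binding to native SERT in human platelet membranes, read by filter-based scintillation counting 1 h after dosing. Primary screen in duplicate at 25 uM; actives followed up in concentration series; loss of signal versus DMSO baseline.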

[11] = target: Retinoic acid receptor RXR-alpha (Homo sapiens) (UniProt P19793); assay: OT_NURR1_NURR1RXRa_1440: Odyssey Thera (OT) 24-hour HEK293T Protein Complementation Assay for Nurr1/retinoid X receptor (RXR) (AID 2283386)
Outline: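 HEK293T cells were dosed with compound and read 24 h later by fluorescence intensity in a protein-fragment complementation format, where Nurr1–RXRα interaction reconstitutes a split reporter. Activity was fitted as gain of signal relative to DMSO baseline.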

[12] = target: mouse Estrogen Receptor alpha (Era), Esr1 (gene 13982) (UniProt P19785); assay: NVS_NR_mERa: NovaScreen (NVS) Nuclear Receptor Binding Assay for mouse Estrogen Receptor alpha (Era) (AID 2283378);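 note: hit means loss of bound radioligand signal relative to DMSO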
Chain of mouse Estrogen Receptor alpha (Era), Esr1 (gene 13982) (P19785 whole entry, looked up): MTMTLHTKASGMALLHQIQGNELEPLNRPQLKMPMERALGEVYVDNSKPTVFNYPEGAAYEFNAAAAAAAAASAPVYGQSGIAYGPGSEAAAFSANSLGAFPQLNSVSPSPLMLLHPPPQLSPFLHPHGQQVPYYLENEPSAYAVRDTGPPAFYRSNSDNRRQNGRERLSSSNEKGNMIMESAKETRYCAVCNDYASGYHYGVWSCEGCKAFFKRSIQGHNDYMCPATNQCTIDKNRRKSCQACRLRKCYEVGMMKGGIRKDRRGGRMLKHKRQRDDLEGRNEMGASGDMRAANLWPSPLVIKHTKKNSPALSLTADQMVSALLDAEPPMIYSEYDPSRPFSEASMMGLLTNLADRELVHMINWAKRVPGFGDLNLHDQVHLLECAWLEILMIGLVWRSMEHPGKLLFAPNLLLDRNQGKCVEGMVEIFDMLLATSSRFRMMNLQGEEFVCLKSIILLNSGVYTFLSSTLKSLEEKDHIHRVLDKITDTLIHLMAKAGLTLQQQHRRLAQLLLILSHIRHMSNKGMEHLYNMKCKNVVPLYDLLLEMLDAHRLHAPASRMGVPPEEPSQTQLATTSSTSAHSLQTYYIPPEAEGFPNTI
Outline: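 Cell-free radioligand competitive displacement binding, read by filter-based scintillation counting 18 h after dosing. Primary screen run in duplicate at 25 uM, actives retested in concentration series; loss of signal versus DMSO.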

Measured: AC50

CCCCC(CC)COC(=O)CCCCC(=O)OCc1ccccc1 (stereo not drawn)
not listed: [9] | [10] | [11] | [12]
inactive: all other assays above

CCCCOCCO
inactive: [3] | [4] | [9] | [5] | [6] | [7] | [8]

Oc1cccc(O)c1
active: [2] 18 µM | [3] 52.9 µM
inactive: [4] | [9] | [5] | [6] | [7] | [8]

CCCCCCC(=O)O
inactive: [2] | [4] | [9] | [5] | [6]

ClC1=C(Cl)C(Cl)(Cl)C(Cl)=C1Cl
inactive: [2] | [3] | [4] | [7] | [8]

c1ccc2c(c1)Cc1ccccc1-2
inactive: [2] | [3] | [4] | [9] | [6] | [7] | [8]

CN1CCN(c2ccccc2/C=C2\SCCN(c3ccc(Cl)c(Cl)c3)C2=O)CC1
active: [3] 19.5 µM | [4] 68.3 µM
inactive: [1] | [2] | [7] | [8]

CCCCCCCCOC(=O)CCCCCCCCC(=O)OCCCCCCCC
not listed: [1] | [5] | [12]
inactive: all other assays above

COc1ccc([N+](=O)[O-])cc1N
not listed: [1] | [10] | [11] | [12]
inactive: all other assays above

C=C(C)C(=O)OCCC(F)(F)C(F)(F)C(F)(F)C(F)(F)C(F)(F)C(F)(F)F
active: [4] 12.5 µM
not listed: [1] | [10]
inactive: all other assays above
